The values that follow come from PubChem BioAssay AID463173 (ICCB-Longwood Screening Facility, Harvard Medical School, 2010).

Screen size: about 52,000 compounds; about 4,300 (8.3%) were called active. What follows is part of a selection rich in actives, with near analogues and random picks from the rest. A number with no mark means an inactive call. Cut-off read from the data, not from the text of the source: active = survival mostly below about 52% (no sharp cut-off); inactive = mostly above about 56%.

In this experiment the test system is DeltatarO mutant. Put plainly: growth inhibition of S. aureus wild type versus tarO mutant, primary screen, teichoic acid synthesis inhibitors, RN4220, OD600 (AID 463173). Particulars: OD600, 18 h, hits give low values, screened at 18.75 µg/mL (by protocol).
With `COc1cccc(CNC(=O)c2ccc3c(c2)N(C)C(=O)C2CCCCN32)c1` (stereo unspecified), the survival is 72%.

On to `COc1cc(CNCCSc2nnnn2C)ccc1OCc1ccccc1`, for which the survival is 73%.

For the molecule `Cc1ccc(C(=O)COC(=O)c2cc(-c3ccccc3)nc3ccccc23)cc1C`, the survival was 125%.

With `CCOC(=O)c1c(-c2ccccc2)oc2ccc(NS(=O)(=O)c3cc(C)c(C)cc3C)cc12`, the survival is 63%.

With `Cc1cccc(N2CCN(Cc3nnc(-c4cccc(Br)c4)o3)CC2)c1C`, the survival was 72%.

For the molecule `COc1ccc(CNC(=O)C(C)n2nc(C)c3sc4ccccc4c3c2=O)cc1OC` (stereo unspecified), the survival is 67%.

As for `O=C(NCCCN1CCN(c2ccccc2F)CC1)c1ccc2nc(Cc3ccccc3)oc2c1`, the survival was 46% (active).

Take `Cc1cc(C)c(CSc2nnc(C)n3c2cc2occc23)c(C)c1`: the survival is 40% (active).

Take `Cc1cccc(C(=O)Nc2ccc(S(=O)(=O)N3CCC(c4nc5ccccc5s4)CC3)cc2)c1`: the survival was 40% (active).

`CCc1cccc(C)c1NC(=O)CN1CCN(Cc2ccccc2Cl)S1(=O)=O`: the survival is 126%.

Turning to `Cc1oc(-c2cccc(Cl)c2)nc1CN1CCC(C(=O)NCc2ccc(F)cc2)CC1`, the survival is 124%.

With `O=C(CSc1nnc2c(n1)[nH]c1ccccc12)Nc1ccccc1`, the survival was 89%.

Regarding `O=C(Cc1ccccc1)Nc1c(C(=O)Nc2ccccc2F)oc2ccccc12`, the survival is 83%.

As to `CCN(C1CCCCC1)S(=O)(=O)c1ccc(S(=O)(=O)NC2CC2)cc1`, the survival is 90%.

For `CCOC(=O)c1ccccc1NC(=O)Nc1cc2c(cc1N1CCCCC1)n(C)c(=O)n2C`, the survival is 76%.

On to `CCOC(=O)c1c(Nc2ccc(F)cc2)nnc(-c2ccccc2)c1-c1ccccc1`, for which the survival is -3% (active).

On to `CC1(c2ccc(Cl)cc2)CC(C)(C)N(C(=O)c2cccc(F)c2)c2ccccc21` (stereo unspecified), for which the survival is 11% (active).

On to `Cc1ccc(CNC(=O)CCSCc2ccccc2F)cc1`, for which the survival was 78%.

Regarding `COc1ccc(CNC(=O)c2cc3c(=O)n(Cc4cccnc4)ccc3nc2C)cc1`, the survival is 37% (active).

For the molecule `O=C(CSc1oc(-c2ccc(F)cc2)nc1S(=O)(=O)c1ccccc1)c1ccc(Cl)cc1`, the survival was 55%.

For `Cc1cccc(NC(=O)N2CCN(C(=O)c3nsc4ccccc34)CC2)c1C`, the survival is 88%.

Take `Cc1cc(OC(C)C(=O)N(Cc2ccco2)Cc2ccccc2F)cc(C)c1Cl` (stereo unspecified): the survival is 81%.

Take `COc1ccc(N(C)C(=O)c2cn(C)c(=O)c3cc(OC)c(OC)cc23)cc1`: the survival is 177%.

`COC(=O)c1c(NC(=O)COc2ccc(Cl)cc2C)sc2c1CCCCC2`: the survival was 68%.

Turning to `Cc1cccc(CN2C(=O)c3ccccc3Sc3ccc(C(=O)NCc4cccs4)cc32)c1`, the survival was 93%.

For `Cc1ccc(NC(=O)CSc2ncnc3c2sc2ccccc23)cc1C`, the survival is 113%.

Consider `Cc1ccc(CN2CCSc3ccc(C(=O)N4CCN(c5cc(C)ccc5C)CC4)cc32)cc1`, for which the survival was 25% (active).

On to `O=C1CN(C(=O)c2ccc(Cl)cc2Cl)C(c2ccc(F)cc2)c2cc(F)ccc2N1` (stereo unspecified), for which the survival is 65%.

Take `CCc1ccc(CNC(=O)c2c3c(nc4ccccc24)C(=O)N(C2CCCCC2)C3)cc1`: the survival was 37% (active).

For the molecule `O=c1c2sc3ccccc3c2n(Cc2ccccc2Cl)c(=O)n1Cc1ccccc1`, the survival is 56%.

As for `CCC1CN(C(=O)N2CCC(C(=O)N3CCN(c4cccc(C)c4C)CC3)CC2)c2ccccc2O1` (stereo unspecified), the survival was 62%.

For `COc1cccc(-c2nc(SCC(=O)NCC3CCCO3)c(-c3ccc(Cl)cc3)[nH]2)c1` (stereo unspecified), the survival is 63%.

Regarding `CCNC(=O)C1CCN(S(=O)(=O)c2ccc3c(c2)CCCN3C(C)=O)CC1`, the survival is 99%.

For `CCOC(=O)c1c(NC(=O)c2nc(SC(C)C)ncc2Cl)sc2c1CCCC2`, the survival was 56% (active).

For the molecule `Cn1c(=O)n(C)c2cc(CNCc3ccc(F)cc3)ccc21`, the survival is 92%.

`COc1ccc(-c2noc(CNC(=O)c3ccccc3Br)n2)cc1`: the survival is 51%.

Consider `COc1ccc(NC(=O)c2ccco2)cc1NC(=O)COc1ccc(Cl)cc1C`, for which the survival was 57%.

Consider `CCOC(=O)CCc1c(C)nc2cc(-c3cc(OC)cc(OC)c3)[nH]n2c1=O`, for which the survival was 90%.

Turning to `COc1ccc(C)cc1NC(=O)N(Cc1ccc(C)o1)C1CCN(C(C)=O)CC1`, the survival is 8% (active).

Take `COc1ccccc1N1CCN(C(=O)CNS(=O)(=O)c2ccc(Br)s2)CC1`: the survival was 116%.

With `Cc1cc(C)c2sc(NC(=O)c3ccc(S(=O)(=O)N4CCOCC4)cc3)nc2c1`, the survival is 101%.

For the molecule `CCCN(CCC)c1nc(-c2ccccc2F)nc2ccccc12`, the survival is 4% (active).

Regarding `COc1ccc(CNC(=O)C2CCN(c3nnc(-n4cccc4CNc4ccc(C)cc4)s3)CC2)c(OC)c1`, the survival is 70%.

`CC(C)(CO)C(O)C(=O)NN` (stereo unspecified): the survival is 84%.

As for `CCc1ccc(NC(=O)Cn2c(=O)c3cccn3c3ccccc32)cc1`, the survival is 56%.

For `COc1ccc(OC)c(C2C(C(=O)N3CCCCC3)=C(C)Nc3nc4ccccc4n32)c1` (stereo unspecified), the survival was 63%.

Consider `Cc1ccc(-c2cc(C(=O)N3CCCC3)no2)cc1`, for which the survival was 98%.

For the molecule `O=C(c1ccc2c(c1)N(Cc1cccc(Cl)c1)C(=O)c1ccccc1S2(=O)=O)N1CCc2ccccc21`, the survival was 0% (active).

Regarding `Cc1ccc(CNc2ccc(-c3nc(-c4ccccn4)no3)cc2[N+](=O)[O-])cc1`, the survival is 104%.

For the molecule `CNS(=O)(=O)c1cn(CC(=O)N2CCN(c3ccc(C(C)=O)cc3)CC2)cc1S(=O)(=O)NC`, the survival is 37% (active).

Consider `COC(=O)c1cnn(-c2ccc(C(=O)Nc3ccc(C(C)=O)cc3)cc2)c1N`, for which the survival was 63%.

For the molecule `CCc1ccc(NCc2cc3cc4c(cc3n(CC(=O)Nc3ccc(C)cc3)c2=O)OCO4)cc1`, the survival was 89%.

Regarding `Cc1ccc(C)c(N2CCN(C(=O)c3cc(S(=O)(=O)N4CCCC4)cn3C)CC2)c1`, the survival was 64%.

In the case of `C=CCn1c(=O)[nH]c2c1c(=O)n(C)c(=O)n2C`, the survival was 80%.

On to `CC(C)OC(=O)c1c(NC(=O)C2c3ccccc3Oc3ccccc32)sc2c1CCCC2`, for which the survival was 93%.

With `COc1ccc(CNc2nc(-c3ccco3)nn2S(=O)(=O)c2ccc(Cl)cc2)cc1OC`, the survival is 61%.

As to `CCOc1ccc(C(=O)Nc2nc(-c3ccc(Br)cc3)ns2)cc1`, the survival was 76%.

Regarding `COc1ccc(-n2c(SCC(=O)c3ccccc3)nc3c([nH]c4ccccc43)c2=O)cc1`, the survival was 98%.

As to `COc1ccc(C(=O)NCCc2nc3ccccc3[nH]2)cc1`, the survival was 127%.

`Cc1cc(C)cc(NC(=O)c2sc3nc(-c4cc5ccccc5oc4=O)[nH]c(=O)c3c2C)c1`: the survival was 43% (active).

Turning to `Cc1ccc2c(=O)cc(C(=O)Nc3cccc(Cl)c3C)oc2c1C`, the survival is 54%.

For `CN(C)c1ccc(C(CNS(=O)(=O)c2ccc(F)cc2F)N2CCOCC2)cc1` (stereo unspecified), the survival was 69%.

With `CCOc1ccc(C(=O)Nc2cccc(-c3nc4cccnc4s3)c2C)cc1OCC`, the survival is 90%.

For `COc1ccc(C(=O)Nc2ccc3nc(N4CCCCC4)cc(C)c3c2)c(OC)c1`, the survival is 44% (active).

For `Cc1cccc(N(C)S(=O)(=O)c2nnc(NC(=O)C(C)(C)C)s2)c1`, the survival was 99%.

In the case of `COc1ccc(NC(=O)CSc2nc(C)cc(C)c2C(=O)Nc2ccccc2OC)cc1`, the survival is 51%.

As to `Cc1ccccc1OCc1nc2ccccc2n1Cc1ccccc1Cl`, the survival was 0% (active).

`CCCN(C(=O)Nc1cn(CC(C)C)c(=O)c2ccccc12)c1ccc(F)cc1`: the survival was 82%.

On to `COc1ccc(-c2cccc(NS(=O)(=O)c3cc(C)ccc3OC)c2)nn1`, for which the survival was 122%.

With `CCC(=O)c1cc2c(cc1NC(=O)c1cccc(Cl)c1)OCCO2`, the survival is 105%.

For `CCCCOC(=O)c1ccc(NC(=O)Cc2coc3c(C)c(C)ccc23)cc1`, the survival is 79%.

In the case of `Cc1nonc1OCCn1nnc(N)n1`, the survival is 95%.

`CCCSCCCNC(=O)CN1C(=O)COc2ccc(S(=O)(=O)N3CCCCCC3)cc21`: the survival was 62% (active).

For the molecule `CCN(CC)CCCNC(=O)c1cnc(SC)nc1-c1ccccc1`, the survival is 69%.

Regarding `Cc1cc(C(=O)Nc2cccc(C)c2C)c2c(C)nn(-c3cccc(F)c3)c2n1`, the survival was 94%.

As to `Cc1ccc2c(c1)c1c(c(=O)n(Cc3ccccc3)c(=O)n1CC(=O)Nc1ccccc1C)n2C`, the survival is 99%.

Consider `COc1ccc(OC)c(CCNC(=O)c2cc3c(=O)n(C)c4ccccc4c3n2C)c1`, for which the survival is 43% (active).

For `COCCNC(=O)C(=O)NCC(c1cccnc1)N1CCN(c2ccccc2OC)CC1` (stereo unspecified), the survival is 64%.

As to `O=C(CCNS(=O)(=O)c1ccc(Br)s1)Nc1ccc(Br)cc1`, the survival is 40% (active).

Turning to `COC(=O)Cn1c(O)c(N=NC(=O)C2COc3ccccc3O2)c2ccccc21` (stereo unspecified), the survival was 69%.

Consider `COC(=O)c1cc2oc(C)cc2n1Cc1ccc(Cl)cc1`, for which the survival was 73%.

Regarding `COc1ccc(-c2ccc(CCC(=O)O)n2-c2cc(Cl)ccc2O)cc1`, the survival was 52%.

On to `CC(=O)c1ccc(NC(=O)Cn2ncc3c4ccccc4n(Cc4ccccc4)c3c2=O)cc1`, for which the survival was 73%.

On to `COc1cccc(NC(=O)c2oc3ccccc3c2NC(=O)c2ccccc2C)c1`, for which the survival was 43% (active).

As for `Cc1cn2c(=O)cc(COC(=O)COc3ccc(C)c(C)c3)nc2s1`, the survival was 67%.

Regarding `CSc1cccc(NC(=O)C2CCCN(S(=O)(=O)c3ccc4c(c3)CCCN4C(C)=O)C2)c1` (stereo unspecified), the survival was 71%.

For `CCCN(CCC)c1cc(C)nc2nc(-c3ccc(C(C)(C)C)cc3)nn12`, the survival was 103%.

Regarding `CC(C)Oc1ccc(CNC(=O)c2sc3ncccc3c2-n2cccc2)cc1`, the survival was 46% (active).

Regarding `CCOc1ccc(NC(=O)c2cc(S(=O)(=O)N3CCCCCC3)cn2C)cc1`, the survival was 120%.

For `CCOc1ccc(NC(=O)Cn2cc(C(=O)c3ccc(CC)cc3)c(=O)c3cc(OC)c(OC)cc32)cc1`, the survival was 98%.

Take `Cc1ccc(CNC(=O)c2ccc(CSCc3c(F)cccc3Cl)o2)cc1`: the survival is 90%.
